Data from PubChem BioAssay (NCI).
Compounds without any hit were thinned out: in the full panel of roughly 83,000, 20% have a hit.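 A percent growth of 40 corresponds to 60% growth inhibition; 0 means no net growth; -100 means all cells died. Active threshold: below 10.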 A number with no mark means an inactive call. Active and inactive are the calls of the source.

What was measured:
Test in all cases: NCI-60 one-dose screen, 48 h (100 = growth as untreated, 0 = no growth, -100 = all killed)
[1] = system: NCI-H23 lung; conditions: 10 µM unless noted
[2] = system: NCI-H226 lung; conditions: 10 µM unless noted
[3] = system: NCI-H322M lung; conditions: 10 µM unless noted
[4] = system: HOP-62 NSCLC; conditions: 10 µM unless noted
[5] = system: NCI-H460 lung; conditions: 10 µM unless noted
[6] = system: 786-0 renal; conditions: 10 µM unless noted
[7] = system: MDA-MB-231 breast; conditions: 10 µM unless noted
[8] = system: SF-268 CNS; conditions: 10 µM unless noted
[9] = system: SF-539 CNS; conditions: 10 µM unless noted
[10] = system: M14 melanoma; conditions: 10 µM unless noted
[11] = system: HCT-15 colon; conditions: 10 µM
[12] = system: U251 CNS; conditions: 10 µM unless noted
[13] = system: UACC-62 melanoma; conditions: 10 µM unless noted
[14] = system: SK-MEL-28 melanoma; conditions: 10 µM unless noted
[15] = system: UO-31 renal; conditions: 10 µM unless noted
[16] = system: OVCAR-5 ovarian; conditions: 10 µM unless noted
[17] = system: MDA-MB-435 melanoma; conditions: 10 µM unless noted
[18] = system: SW-620 colon; conditions: 10 µM unless noted
[19] = system: MCF7 breast; conditions: 10 µM unless noted
[20] = system: KM12 colon; conditions: 10 µM unless noted

O=S(=O)(Cl)c1ccccc1 (tested in a mixture with another compound)
growth [1]: 106%
growth [2]: 97.3%
growth [3]: 102%
growth [4]: 92.9%
growth [5]: 103%
growth [6]: 102%
growth [7]: 117%
growth [8]: 104%
growth [9]: 102%
growth [10]: 102%
growth [11]: 101%
growth [12]: 93.7%
growth [13]: 106%
growth [14]: 103%
growth [15]: 85%
growth [16]: 93.7%
growth [17]: 115%
growth [18]: 96.9%
growth [19]: 93.1%
growth [20]: 108%

COP(=S)(OC)Oc1ccc(SC)c(C)c1
growth [1]: 97.7%
growth [2]: 85.6%
growth [3]: 108%
growth [4]: 95.4%
growth [5]: 110%
growth [6]: 104%
growth [7]: 113%
growth [8]: 110%
growth [9]: 94.4%
growth [10]: 101%
growth [11]: 105%
growth [12]: 100%
growth [13]: 95.5%
growth [14]: 115%
growth [15]: 80.2%
growth [16]: 93.2%
growth [17]: 100%
growth [18]: 106%
growth [19]: 113%
growth [20]: 105%

[Br][Pb]([c]1ccccc1)([c]1ccccc1)[c]1ccccc1
growth [1]: -88.8% (active)
growth [2]: -44.6% (active)
growth [3]: -100% (active)
growth [4]: -97.7% (active)
growth [5]: -100% (active)
growth [6]: -96.3% (active)
growth [7]: -92.2% (active)
growth [8]: -95.1% (active)
growth [9]: -90.6% (active)
growth [10]: -100% (active)
growth [11]: -77.8% (active)
growth [12]: -100% (active)
growth [13]: -92.2% (active)
growth [14]: -100% (active)
growth [15]: -99.8% (active)
growth [16]: -93.1% (active)
growth [17]: -98.6% (active)
growth [18]: -95.3% (active)
growth [19]: -69.9% (active)
growth [20]: -99.4% (active)

C1CN1c1nc(N2CC2)nc(N2CC2)n1
growth [1]: 15.8%
growth [2]: 58.6%
growth [3]: 78.1%
growth [4]: 31.3%
growth [5]: 16.5%
growth [6]: 9.79% (active)
growth [7]: 87.8%
growth [8]: 30.4%
growth [9]: -7.16% (active)
growth [10]: 25.1%
growth [11]: 23.8%
growth [12]: 7.27% (active)
growth [13]: 41.1%
growth [15]: 1.86% (active)
growth [16]: 64.5%
growth [17]: 63.9%
growth [18]: 51.8%
growth [19]: 20.9%
growth [20]: 61.8%

C[C@]12CC[C@@H]3c4ccc(OC(=O)Cc5ccc(N(CCCl)CCCl)cc5)cc4CC[C@H]3[C@@H]1CC[C@@H]2OC(=O)Cc1ccc(N(CCCl)CCCl)cc1
growth [1]: 119%
growth [2]: 92.6%
growth [3]: 100%
growth [4]: 110%
growth [5]: 125%
growth [6]: 110%
growth [7]: 102%
growth [8]: 108%
growth [9]: 103%
growth [10]: 107%
growth [11]: 113%
growth [12]: 107%
growth [13]: 88%
growth [14]: 117%
growth [15]: 82.7%
growth [16]: 105%
growth [17]: 112%
growth [18]: 103%
growth [19]: 120%
growth [20]: 111%

CC(=O)O[C@H]1CC[C@H]2[C@@H]3CC[C@H]4CC=C(C)C[C@]4(C)[C@H]3CC[C@]12C
growth [1]: 104%
growth [2]: 103%
growth [3]: 104%
growth [4]: 98.9%
growth [5]: 113%
growth [6]: 100%
growth [7]: 109%
growth [8]: 100%
growth [9]: 96.2%
growth [10]: 101%
growth [11]: 98.6%
growth [12]: 110%
growth [13]: 98.5%
growth [14]: 112%
growth [15]: 92.3%
growth [16]: 92.1%
growth [17]: 106%
growth [18]: 109%
growth [19]: 100%
growth [20]: 103%

CC1(C)N=C(N)N=C(N)N1c1ccc(CCCCc2ccc(Cl)cc2S(=O)(=O)F)c(Cl)c1
growth [1]: 25.6%
growth [2]: 30.6%
growth [3]: 34.2%
growth [4]: 33.4%
growth [5]: 8.45% (active)
growth [6]: 20.4%
growth [7]: 27.4%
growth [8]: 25.2%
growth [9]: 19.6%
growth [10]: 18%
growth [11]: 22.4%
growth [12]: 15.3%
growth [13]: 22.5%
growth [14]: 37.8%
growth [15]: 60.7%
growth [16]: 31.4%
growth [17]: 19.6%
growth [18]: 11.9%
growth [19]: 13.3%
growth [20]: 15.7%

N#CC1=C(N)Oc2cc3c(cc2C1c1cccs1)OCO3 (configuration not stated)
growth [1]: 15.2%
growth [2]: 47.6%
growth [3]: 40.5%
growth [4]: 26.3%
growth [5]: 15.6%
growth [6]: 49.5%
growth [7]: 41.8%
growth [8]: 47.3%
growth [9]: 0.18% (active)
growth [10]: 15.1%
growth [11]: 35.5%
growth [12]: 25.4%
growth [13]: 31.1%
growth [14]: 37.9%
growth [15]: 49.2%
growth [16]: 52.2%
growth [17]: -7.43% (active)
growth [18]: 26.3%
growth [19]: 15.7%
growth [20]: 34.2%

CNC(C)Cc1ccccc1 (configuration not stated) (tested in a mixture with another compound)
growth [1]: 99.2%
growth [2]: 99.5%
growth [3]: 89.2%
growth [4]: 98%
growth [5]: 104%
growth [6]: 102%
growth [7]: 120%
growth [8]: 108%
growth [9]: 99.7%
growth [10]: 103%
growth [11]: 101%
growth [12]: 89.9%
growth [13]: 107%
growth [14]: 105%
growth [15]: 82.9%
growth [16]: 88.1%
growth [17]: 104%
growth [18]: 102%
growth [19]: 97.3%
growth [20]: 99.8%

CCC(C)[C@H]1O[C@]2(C=C[C@@H]1C)C[C@@H]1C[C@@H](C/C=C(\C)[C@@H](OC3C[C@H](OC)C(O[C@H]4C[C@H](OC)[C@@H](O)[C@H](C)O4)[C@H](C)O3)[C@@H](C)/C=C/C=C3\CO[C@@H]4[C@H](O)C(C)=C[C@@H](C(=O)O1)[C@]34O)O2 (some centres not stated)
growth [1]: 5.82% (active)
growth [2]: -15.6% (active)
growth [3]: 25.7%
growth [4]: -6% (active)
growth [5]: -34.5% (active)
growth [6]: 0.269% (active)
growth [7]: -58.2% (active)
growth [8]: 1.66% (active)
growth [9]: -71.6% (active)
growth [10]: -46.7% (active)
growth [11]: -20.2% (active)
growth [12]: -16% (active)
growth [13]: -35% (active)
growth [14]: -82.4% (active)
growth [15]: 10.1%
growth [16]: -31.8% (active)
growth [17]: -31.6% (active)
growth [18]: -72% (active)
growth [19]: 10.4%
growth [20]: -12.3% (active)

O=C1NC(=O)C(CN2C(=O)C3(c4ccccc42)[C@H](Cl)C(=O)N3c2ccccc2)C(=O)N1 (some centres not stated)
growth [1]: 69.1%
growth [2]: 76.4%
growth [3]: 90.6%
growth [4]: 66.3%
growth [5]: 94.8%
growth [6]: 94%
growth [7]: 51.4%
growth [8]: 84.7%
growth [9]: 74.1%
growth [10]: 105%
growth [11]: 94.7%
growth [12]: 72.6%
growth [14]: 76.8%
growth [15]: 69.2%
growth [16]: 84.6%
growth [17]: 104%
growth [18]: 72.5%
growth [19]: 18.4%
growth [20]: 86.3%

CCN(CC)c1ccc(C=C2C(=O)NC(=S)NC2=O)cc1
growth [1]: 93.4%
growth [2]: 85.5%
growth [3]: 104%
growth [4]: 98.1%
growth [5]: 104%
growth [6]: 96.7%
growth [7]: 93.7%
growth [8]: 80.1%
growth [9]: 97.4%
growth [10]: 102%
growth [11]: 77.5%
growth [12]: 77%
growth [13]: 85.9%
growth [14]: 103%
growth [15]: 76.1%
growth [16]: 95.1%
growth [17]: 98.1%
growth [18]: 77.9%
growth [19]: 60.3%
growth [20]: 96.8%

O=C(CCCN1CCC2(CC1)C(=O)NCN2c1ccc(F)cc1)c1ccc(F)cc1
growth [1]: 98.2%
growth [2]: 78.4%
growth [3]: 90%
growth [4]: 95.9%
growth [5]: 96.8%
growth [6]: 101%
growth [7]: 98.1%
growth [8]: 112%
growth [9]: 93.2%
growth [10]: 97.3%
growth [11]: 105%
growth [12]: 102%
growth [13]: 90.5%
growth [14]: 118%
growth [15]: 83.6%
growth [16]: 91.3%
growth [17]: 109%
growth [18]: 106%
growth [19]: 85.9%
growth [20]: 108%

CC(=O)C1CCC2C3CC=C4CC(OC(=O)Cc5ccc(N(CCCl)CCCl)cc5)CCC4(C)C3CCC12C (configuration not stated)
growth [1]: 96.6%
growth [2]: 94.6%
growth [3]: 119%
growth [4]: 112%
growth [5]: 101%
growth [7]: 112%
growth [8]: 93.7%
growth [9]: 79.5%
growth [10]: 97.4%
growth [11]: 99.5%
growth [12]: 106%
growth [13]: 91.4%
growth [14]: 107%
growth [15]: 109%
growth [16]: 107%
growth [17]: 111%
growth [18]: 101%
growth [19]: 106%
growth [20]: 106%

Cc1cc(NC(=O)CCc2ccc(N3C(N)=NC(N)=NC3(C)C)cc2)ccc1S(=O)(=O)F
growth [1]: 26.2%
growth [2]: 37.4%
growth [3]: 29.7%
growth [4]: 28.7%
growth [5]: 12.3%
growth [6]: 20.9%
growth [7]: 76.8%
growth [8]: 32.2%
growth [9]: 5.99% (active)
growth [10]: 48.2%
growth [11]: 60.1%
growth [12]: 24.2%
growth [13]: 22.6%
growth [14]: 53.9%
growth [15]: 101%
growth [16]: 17.9%
growth [17]: 32%
growth [18]: 23.1%
growth [19]: 14.9%
growth [20]: 18.8%
